Key:
[1] = tested on: Schistosoma mansoni schistosomula (LE); assay: XTT viability relative to DMSO control; higher = more viable (less active); conditions: 72 h; 10 µM
Description: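 XTT/PMS was then added for a further 24 h (72 h total) and A450 was read. % viability = (sample - heat-killed control)/(DMSO control - heat-killed control) x 100, from duplicate wells in two independent experiments.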

[2] = tested on: Schistosoma mansoni schistosomula (NMRI); assay: phenotypic severity score (0-4); higher = more antischistosomal effect, active = 2 or more; conditions: 10 µM
[3] = tested on: Schistosoma mansoni schistosomula (Liberian); assay: drug effect (1 - score/DMSO control score) (fraction); higher = more antischistosomal effect, active = 0.5 or more; extreme values may be limits of the assay; conditions: 10 µM
Method in brief: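 Liberian-strain Schistosoma mansoni schistosomula, mechanically transformed from cercariae and pre-incubated at least 12 h, were exposed in duplicate (50 per well, flat-bottom 96-well plates) to 10 µM compound in Medium 199 with 5% FCS at 37 °C, 5% CO2, with 0.1% DMSO control wells. Wells were scored visually (10×) at 24, 48 and 72 h on a quarter-point scale from 3 (normal) to 0 (dead). Drug effect was derived from the mean test-well score relative to the mean DMSO-control score. Negative values were set to zero, and plates were valid only if control wells averaged at least 2.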
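Wherever phenotypic severity score (0-4) is given: visual microscopic scoring of shape, motility and density changes versus 0.5% DMSO solvent controls, one point per descriptor, degeneracy or death scored 4, mean of duplicate wells.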

Clc1ccc(Cl)c(CO[C@H]2CCCC[C@@H]2n2ccnc2)c1
109%: XTT viability [1]
inactive: phenotypic severity score ([2]; 24 h) 0 | phenotypic severity score ([2]; 48 h) 0 | phenotypic severity score ([2]; 72 h) 0 | drug effect ([3]; 24 h) 0.2 | drug effect ([3]; 48 h) 0.167 | drug effect ([3]; 72 h) 0.25

CC(=O)N1CCN(c2ccc(Oc3ccc(Cl)cc3O)cc2)CC1
89.7%: XTT viability [1]
inactive: phenotypic severity score ([2]; 24 h) 0 | phenotypic severity score ([2]; 48 h) 0 | phenotypic severity score ([2]; 72 h) 0 | drug effect ([3]; 24 h) 0.1 | drug effect ([3]; 48 h) 0.027 | drug effect ([3]; 72 h) 0.0303

COc1ccc(C2=NN(C3CCCCCC3)C(=O)[C@@H]3CC=CC[C@H]23)cc1OCCCCOc1ccc(-c2nn[nH]n2)cc1
31%: XTT viability [1]
active: phenotypic severity score ([2]; 24 h) 2 | drug effect ([3]; 48 h) 0.568 | drug effect ([3]; 72 h) 0.667
inactive: phenotypic severity score ([2]; 48 h) 0 | phenotypic severity score ([2]; 72 h) 0 | drug effect ([3]; 24 h) 0.35

CCC(=O)Nc1ccccc1C(=O)Nc1ccccn1
inactive: phenotypic severity score ([2]; 24 h) 1 | phenotypic severity score ([2]; 48 h) 0 | phenotypic severity score ([2]; 72 h) 0 | drug effect ([3]; 24 h) 0.136 | drug effect ([3]; 48 h) 0.3 | drug effect ([3]; 72 h) 0.236
87.3%: XTT viability [1]

Nc1nccc2ccc(-c3ccc4nccn4c3)cc12
41.1%: XTT viability [1]
active: phenotypic severity score ([2]; 24 h) 4 | phenotypic severity score ([2]; 48 h) 4 | phenotypic severity score ([2]; 72 h) 4 | drug effect ([3]; 24 h) 0.568 | drug effect ([3]; 48 h) 0.778 | drug effect ([3]; 72 h) 0.75

FC(F)(F)c1cc(NCCc2ccccc2)nc(-c2ccccn2)n1
inactive: phenotypic severity score ([2]; 24 h) 1 | drug effect ([3]; 24 h) 0.05 | drug effect ([3]; 72 h) 0.394
active: phenotypic severity score ([2]; 48 h) 2 | phenotypic severity score ([2]; 72 h) 4 | drug effect ([3]; 48 h) 0.514
58.7%: XTT viability [1]

CC(C)(C)OC(=O)N1CCN(c2nccc(-c3ccc(-c4ccc(Cl)cc4)s3)n2)CC1
inactive: phenotypic severity score ([2]; 24 h) 0 | phenotypic severity score ([2]; 48 h) 0 | phenotypic severity score ([2]; 72 h) 0 | drug effect ([3]; 24 h) 0.182 | drug effect ([3]; 48 h) 0.15 | drug effect ([3]; 72 h) 0.182
93.7%: XTT viability [1]

COC(=O)c1ccc(F)cc1NS(=O)(=O)c1cccc(-c2cnn(Cc3ccccc3)c2)c1
inactive: phenotypic severity score ([2]; 24 h) 1 | phenotypic severity score ([2]; 48 h) 1 | phenotypic severity score ([2]; 72 h) 1 | drug effect ([3]; 24 h) 0.409 | drug effect ([3]; 48 h) 0.45 | drug effect ([3]; 72 h) 0.455
89.1%: XTT viability [1]

COc1cccc(-c2nc3c(N4CCCC4)cccc3n2CC2CCCN2)n1 (configuration not stated)
158%: XTT viability [1]
inactive: drug effect ([3]; 24 h) 0.35
active: phenotypic severity score ([2]; 24 h) 4 | phenotypic severity score ([2]; 48 h) 4 | phenotypic severity score ([2]; 72 h) 4 | drug effect ([3]; 48 h) 0.778 | drug effect ([3]; 72 h) 0.75

O=C(OCc1ccccc1)N1CCC(c2cc(-c3ccncc3)c(-c3ccc(F)cc3)[nH]2)CC1
124%: XTT viability [1]
inactive: phenotypic severity score ([2]; 24 h) 0 | phenotypic severity score ([2]; 48 h) 0 | phenotypic severity score ([2]; 72 h) 0 | drug effect ([3]; 24 h) 0.1 | drug effect ([3]; 48 h) 0.222 | drug effect ([3]; 72 h) 0.188

O=C(COc1cccc(F)c1)Nc1nc(-c2ccccn2)cs1
inactive: phenotypic severity score ([2]; 24 h) 0 | phenotypic severity score ([2]; 48 h) 0 | phenotypic severity score ([2]; 72 h) 0 | drug effect ([3]; 24 h) 0.0909 | drug effect ([3]; 48 h) 0.1 | drug effect ([3]; 72 h) 0.127
68.1%: XTT viability [1]

CC(C)C(Oc1cccc2ccccc12)C(=O)O (configuration not stated)
inactive: phenotypic severity score ([2]; 24 h) 0 | phenotypic severity score ([2]; 48 h) 0 | phenotypic severity score ([2]; 72 h) 0 | drug effect ([3]; 24 h) < 0 | drug effect ([3]; 48 h) < 0 | drug effect ([3]; 72 h) 0.0556
108%: XTT viability [1]

CC(C)N=c1cc2n(-c3ccc(Cl)cc3)c3ccccc3nc-2cc1Nc1ccc(Cl)cc1
active: phenotypic severity score ([2]; 24 h) 4 | phenotypic severity score ([2]; 48 h) 4 | phenotypic severity score ([2]; 72 h) 4 | drug effect ([3]; 24 h) 1 | drug effect ([3]; 48 h) 1 | drug effect ([3]; 72 h) 1
16.6%: XTT viability [1]

FC(F)(F)c1cnc(Sc2nnc(-c3ccncc3)o2)c(Cl)c1
active: phenotypic severity score ([2]; 72 h) 2 | drug effect ([3]; 48 h) 0.778 | drug effect ([3]; 72 h) 0.938
74%: XTT viability [1]
inactive: phenotypic severity score ([2]; 24 h) 0 | phenotypic severity score ([2]; 48 h) 1 | drug effect ([3]; 24 h) 0.459

O=C(Nc1nnc(S)s1)c1cc(Br)ccc1Cl
inactive: phenotypic severity score ([2]; 24 h) 0 | phenotypic severity score ([2]; 48 h) 0 | phenotypic severity score ([2]; 72 h) 0 | drug effect ([3]; 24 h) 0.05 | drug effect ([3]; 48 h) 0.027 | drug effect ([3]; 72 h) 0.0909
91.7%: XTT viability [1]

Cc1nc2ccccn2c1C(=O)NCc1ccc(Cl)cc1
inactive: phenotypic severity score ([2]; 24 h) 0 | phenotypic severity score ([2]; 48 h) 0 | phenotypic severity score ([2]; 72 h) 0 | drug effect ([3]; 24 h) 0.1 | drug effect ([3]; 48 h) 0.189 | drug effect ([3]; 72 h) 0.333
81%: XTT viability [1]

CCCCc1ccc(C(=O)Nc2nccc3ccccc23)nc1
94.2%: XTT viability [1]
inactive: phenotypic severity score ([2]; 24 h) 1 | phenotypic severity score ([2]; 48 h) 0 | phenotypic severity score ([2]; 72 h) 1 | drug effect ([3]; 24 h) 0.1 | drug effect ([3]; 48 h) 0.167 | drug effect ([3]; 72 h) 0.188

c1ccc(-c2[nH]c3ccccc3c2C(c2ccccn2)N2CCCC2)cc1 (configuration not stated)
active: phenotypic severity score ([2]; 24 h) 4 | phenotypic severity score ([2]; 48 h) 4 | phenotypic severity score ([2]; 72 h) 4 | drug effect ([3]; 24 h) 1 | drug effect ([3]; 48 h) 1 | drug effect ([3]; 72 h) 1
-3.4%: XTT viability [1]

COc1cc(C2=NCCN2)cc2cc(-c3ccc(C4=NCCN4)cc3)oc12
inactive: phenotypic severity score ([2]; 24 h) 0 | phenotypic severity score ([2]; 48 h) 0 | phenotypic severity score ([2]; 72 h) 0 | drug effect ([3]; 24 h) 0.1 | drug effect ([3]; 48 h) 0.027 | drug effect ([3]; 72 h) 0.0303
4.86%: XTT viability [1]

CC(=O)Nc1ccc(NC(=O)c2cc(-c3cc(Cl)ccc3O)[nH]n2)cc1
94.2%: XTT viability [1]
inactive: phenotypic severity score ([2]; 24 h) 0 | phenotypic severity score ([2]; 48 h) 0 | phenotypic severity score ([2]; 72 h) 0 | drug effect ([3]; 24 h) 0.227 | drug effect ([3]; 48 h) 0.15 | drug effect ([3]; 72 h) 0.127

NCCC(O)C(=O)N[C@@H]1C[C@H](N)[C@@H](OC2O[C@H](CN)[C@@H](O)[C@H](O)[C@H]2O)[C@H](O)C1OC1O[C@H](CO)[C@@H](O)[C@H](N)[C@H]1O (some centres not stated)
inactive: phenotypic severity score ([2]; 24 h) 0 | phenotypic severity score ([2]; 48 h) 0 | phenotypic severity score ([2]; 72 h) 0 | drug effect ([3]; 24 h) < 0 | drug effect ([3]; 48 h) 0.0625 | drug effect ([3]; 72 h) < 0
93.8%: XTT viability [1]

— the supplement of paper PMC6805474
